Screens (PubChem)
HttQ103 aggreg: reduces HttQ103-GFP aggregates in PC12 cells; PC12 HttQ103-GFP aggregates, Acumen cytometry, 40 h; Potency, µM (doses to about 46.1 µM), for inactives: at the top dose activity change, negative = inhibition, hits mostly inhibitors; 1.1% of 220,000 active; AID 1688; also: potency is read from the fitted curve at half-maximal effect; % is scaled to controls: 0 for no effect and ±100 for the full control effect; nearly all actives have a fitted effect of over 60% in size
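Compounds (qHTS titration) were added to PC12 cells expressing an ecdysone-driven HTT exon 1 Q103–GFP fusion after induction with 100 nM tebufenozide. Aggregate formation was measured as GFP objects in cell lysates.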
HPGD block: inhibitors of human 15-hydroxyprostaglandin dehydrogenase (HPGD). P15428. purified HPGD, NADH fluorescence kinetic, PGE2 substrate. Potency, µM, inactives show at the highest dose activity change, negative = inhibition, usual class: inhibitors. 4.3% of 150,000 active. AID 894; active = well fitted inhibition curve with a large enough effect, not every such curve was filed as active; inconclusive = small, poorly fitted or top-dose-only effect, or another doubt; inactive = no such curve, though single readings can be large or run the other way; also: potency is read from the fitted curve at half-maximal effect; % is scaled to controls: 0 for no effect and ±100 for the full control effect
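NADH formation kinetics: reaction with 30 uM PGE2 and 1 mM NAD+ (final), 20 nM enzyme, Tris-HCl pH 8 with Tween 20, after 15 min compound preincubation at room temperature. Fluorescence change, last versus first of five reads.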
ALDH1A1 inh: inhibitors of human aldehyde dehydrogenase 1A1; P00352; Purified ALDH1A1, NADH fluorescence, propionaldehyde substrate; Potency, µM (top dose mostly 75.3 µM), for inactives: at the highest dose activity, negative = inhibition, most hits filed as inhibitors; 7.3% of 220,000 active; AID 1030; active = well fitted inhibition curve with a large enough effect, not every such curve was filed as active; inconclusive = small, poorly fitted or top-dose-only effect, or another doubt; inactive = no such curve, though single readings can be large or run the other way;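 also: potency is read from the fitted curve at half-maximal effect; plate controls were no enzyme wells and a reference inhibitor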
Target sequence (P00352 whole entry, looked up): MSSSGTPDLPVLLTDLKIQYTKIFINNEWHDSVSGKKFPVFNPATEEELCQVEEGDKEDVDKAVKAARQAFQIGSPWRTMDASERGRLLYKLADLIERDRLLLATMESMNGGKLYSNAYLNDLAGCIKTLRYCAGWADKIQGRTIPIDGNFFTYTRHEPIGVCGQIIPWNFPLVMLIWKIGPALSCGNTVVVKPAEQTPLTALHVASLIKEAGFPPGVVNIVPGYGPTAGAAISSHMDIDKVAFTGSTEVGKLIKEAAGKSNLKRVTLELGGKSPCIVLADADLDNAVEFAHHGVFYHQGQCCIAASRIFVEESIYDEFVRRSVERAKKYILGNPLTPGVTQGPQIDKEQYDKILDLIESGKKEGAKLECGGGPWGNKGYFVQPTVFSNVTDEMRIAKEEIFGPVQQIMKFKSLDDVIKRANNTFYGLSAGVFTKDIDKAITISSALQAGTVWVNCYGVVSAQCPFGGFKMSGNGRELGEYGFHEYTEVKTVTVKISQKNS
IMPase Li cell: IMPase inhibition in cells with lithium potentiation; CHO-M1 cells, IP1 TR-FRET (IP-One), carbachol + lithium; Potency, µM (highest dose often 59.4 µM), without a hit: at the highest dose activity, negative = IMPase inhibition, hits mostly inhibitors; 0.35% of 210,000 active; AID 1457;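 also: IP1 builds up when IMPase is blocked and the TR-FRET signal falls; potency is read from the fitted curve at half-maximal effect; plate controls were basal vehicle for no effect and high inhibitor control for full effect; nearly all actives have a fitted effect of over 50% in size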
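Readout is a homogeneous TR-FRET IP1 immunoassay (Ex 320, Em 665 and 620), where raised cytosolic IP1 lowers signal. Cells were CHO-M1 treated 30 min at 37C with test compounds plus a little lithium; AC50 values came from Hill-equation fitting.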
IMPase inh: membrane-permeable compound that blocks inositol monophosphatase; 120,000 tested, under 10 active; inhibition (IP1 accumulation), % at 46.1 µM; CHO-M1 cells, IP1 accumulation, HTRF TR-FRET ratio; P97697; active = well fitted curve in the direction sought with a large enough effect in the signal ratio, not every such curve was filed as active; inconclusive = small, poorly fitted or top-dose-only effect, or a change in a side signal; inactive = no such curve, though single readings can be large or run the other way; the % refers to the signal ratio;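 also: cells stimulated with carbachol in lithium chloride buffer; plate controls were DMSO basal wells for no effect and reference inhibitor wells for full effect; higher means more IMPase inhibition seen as more IP1 and lower FRET ratio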
Target sequence (P97697 whole entry, looked up): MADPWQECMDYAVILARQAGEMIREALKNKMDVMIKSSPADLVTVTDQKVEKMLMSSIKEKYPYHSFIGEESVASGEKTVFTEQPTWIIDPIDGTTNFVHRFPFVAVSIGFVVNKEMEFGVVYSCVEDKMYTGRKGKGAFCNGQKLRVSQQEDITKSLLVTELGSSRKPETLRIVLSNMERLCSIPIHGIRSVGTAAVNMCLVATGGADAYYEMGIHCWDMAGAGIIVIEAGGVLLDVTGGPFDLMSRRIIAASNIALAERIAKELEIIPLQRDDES
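Elevated IP1 in lysates lowers TR-FRET signal (665/620 ratio and 620 channel reported). Cells were CHO-M1, given carbachol (50 uM as added) plus 50mM LiCl, pH 7.4, 30 min, 37C; compounds titrated up to 46 uM; AC50 by Hill equation.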
HTT cytoprotect: cytoprotection in Huntington HTT-Q103 PC12 cell model | Potency, µM (titrated, usually from 56.4 µM), without a hit: cytoprotection (ATP increase), most hits filed as activators | 0.14% of 230,000 active | PC12 HTT-Q103 induced, cytoprotection, ATP luminescence, 40 h; also: potency is read from the fitted curve at half-maximal effect; % of control where 0% means no effect; nearly all actives have a fitted effect of over 45% in size
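PC12 cells with ecdysone-inducible HTT exon 1 Q103-GFP, induced with 100 nM tebufenozide and co-treated with library compounds in a dose series (1536-well, 1500 cells/well). Cytoprotection read as ATP content by ATPlite luminescence.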
Starred values were filed as active, the others as inactive; [ ] = remark or other dose. Most compounds without a hit are left out; they make up all but 9.4% or so of the library. Unless noted, calls follow the shape of the dose curve; as a rule, active = well fitted curve in the direction sought with a large enough effect; inconclusive = small, poorly fitted or top-dose-only effect, or another doubt; inactive = no such curve, though single readings can be large; an effect the other way counts as inactive or inconclusive.

O=c1c(O)c(-c2ccc(O)cc2)oc2cc(O)ccc12 was read as HPGD block inconclusive, ALDH1A1 inh inconclusive, IMPase Li cell -19%, IMPase inh -22 and HTT cytoprotect inconclusive.
Screening COc1ccc(S(=O)(=O)N2CCC(C(=O)Nc3ccccc3C)CC2)c2cccnc12 returned HttQ103 aggreg -2%[9.22 µM], HPGD block -18%, ALDH1A1 inh 22µM*, IMPase Li cell -13%[38.3 µM], IMPase inh 2 and HTT cytoprotect -20%.
For CC(O)CSc1nc2c(c(=O)[nH]c(=O)n2C)n1CC(O)COc1ccccc1 (configuration not stated) the results were HttQ103 aggreg 5%, ALDH1A1 inh 24µM*, IMPase Li cell -2% and HTT cytoprotect -12%.
Screening CC1CN(C(=S)SCCN2Cc3ccccc3C2=O)CC(C)O1 (configuration not stated) returned HttQ103 aggreg inconclusive, HPGD block -17%, ALDH1A1 inh -2%, IMPase Li cell -6%, IMPase inh 10 and HTT cytoprotect -8%[1.9 µM].
For CCN(CC)c1ccc(/C=N/NS(=O)(=O)c2ccc(C)c([N+](=O)[O-])c2)cc1 the results were HttQ103 aggreg 16%, ALDH1A1 inh 20µM*, IMPase inh 2 and HTT cytoprotect 21%[10 µM].
Screening CCOC(=O)c1cc(-c2cccc([N+](=O)[O-])c2)nc2[nH]c(=O)[nH]c(=O)c12 returned HttQ103 aggreg 4%, ALDH1A1 inh 14µM*, IMPase Li cell 0% and HTT cytoprotect inconclusive.
COCCNC(=O)c1ccc2c(c1)NC(=O)CS2 was read as HttQ103 aggreg -1%, HPGD block 35µM*, ALDH1A1 inh 8%, IMPase Li cell -1%[38.3 µM], IMPase inh 0 and HTT cytoprotect -2%.
Screening O=C(Oc1ccccc1)n1c(=O)oc2ccc(Cl)cc21 returned HPGD block -5% and ALDH1A1 inh 1%.
For O=C(O)/C=C/C(=O)c1ccc(O)cc1 the results were HttQ103 aggreg -1%[9.22 µM], ALDH1A1 inh 14µM* and HTT cytoprotect 0%[10 µM].
CC1CCCC(NC(=O)c2cn(C)c3ccc(S(=O)(=O)N4CCCC4)cc3c2=O)C1C (configuration not stated) was read as HttQ103 aggreg -3%, HPGD block -11%, ALDH1A1 inh 5.6µM*, IMPase Li cell 16%[38.3 µM], IMPase inh 1 and HTT cytoprotect 6%.
CC1CCN(C(=O)c2cc(-c3ccccc3O)on2)CC1 was read as HttQ103 aggreg -18%, HPGD block 14µM*, ALDH1A1 inh 14µM*, IMPase Li cell 15%[38.3 µM], IMPase inh 2 and HTT cytoprotect -37%.
For Cc1cc(Cc2cc(C)c(N)cc2C)c(C)cc1N the results were HttQ103 aggreg 16%, ALDH1A1 inh 22µM*, IMPase Li cell 7% and HTT cytoprotect -8%.
For CCCNC(=O)OC[C@@H]1O[C@H](CCO/N=C(\C)CCC(=O)OC[C@@H]2O[C@H](C#Cc3ccccc3)C=C[C@@H]2Oc2ccc(C)cc2)C=C[C@@H]1Oc1ccc(OC)cc1 the results were ALDH1A1 inh 11%[13.5 µM] and HTT cytoprotect -9%[10 µM].
Screening C[C@H]1[C@H](C)OC(=O)C[C@H](O)C[C@H](O)C[C@H](O)CC[C@H](O)[C@H](O)CC(=O)C[C@H](O)[C@H](C(=O)O)[C@H](O)C[C@H](O[C@@H]2O[C@@H](C)[C@H](O)[C@@H](N)[C@@H]2O)C=CC=CC=CC=CCCC=CC=C[C@@](C)(O)[C@H]1O returned HPGD block -11%, ALDH1A1 inh -10%[13.5 µM], IMPase Li cell 0% and HTT cytoprotect 9%[10 µM].
O=C(N/N=C/c1ccc(-c2ccccc2[N+](=O)[O-])o1)c1cncc(Br)c1 was read as HttQ103 aggreg 12%, HPGD block -16%, ALDH1A1 inh -6%, IMPase Li cell 15%, IMPase inh 2 and HTT cytoprotect 14%[10 µM].
CCC1CCCCN1C(=S)NC(=O)c1ccc([N+](=O)[O-])cc1 (configuration not stated) was read as HttQ103 aggreg -16%, HPGD block -17%, ALDH1A1 inh 35µM*, IMPase Li cell 1% and HTT cytoprotect 22%[10 µM].
Screening Cc1c(Cl)cnc(NC(=O)COC(=O)C(NC(=O)c2ccco2)C(C)C)c1Cl (configuration not stated) returned HttQ103 aggreg -10%, HPGD block -8%, ALDH1A1 inh 11µM*, IMPase Li cell 2%[38.3 µM], IMPase inh -15 and HTT cytoprotect -7%[10 µM].
CN(C)c1ccnc2sc(C(N)=O)c(N)c12 was read as HttQ103 aggreg 1.6µM*, HPGD block -24%, ALDH1A1 inh inconclusive, IMPase Li cell 19%[38.3 µM], IMPase inh -15 and HTT cytoprotect 26%.
Screening Cn1cccc1C(=O)N1CCC2(CC1)CCN(c1cccc(-c3ccccc3)c1)CC2 returned HPGD block inconclusive, ALDH1A1 inh inconclusive, IMPase Li cell 20% and HTT cytoprotect 7%.
`Cn1c(=O)c(Sc2ccccc2)c(O)c2ccccc21` gave HttQ103 aggreg -14%[9.22 µM], ALDH1A1 inh 25µM* and HTT cytoprotect 6%[10 µM].
CC1(C)CC(=O)c2sc(NC(=O)Cc3cccs3)nc2C1 was read as HttQ103 aggreg inconclusive, HPGD block -24%, ALDH1A1 inh 0.79µM*, IMPase Li cell inconclusive, IMPase inh 0 and HTT cytoprotect 14%[10 µM].
`O=C(NC1CC1)c1sc2cc([N+](=O)[O-])ccc2c1Cl` gave HttQ103 aggreg -13%, HPGD block 25µM*, ALDH1A1 inh 7% and IMPase Li cell 1%.
`CCCc1c(C)nc2ccccc2c1SCCC#N` gave HttQ103 aggreg 3.2µM*, HPGD block -27%, ALDH1A1 inh 18%, IMPase Li cell -5% and HTT cytoprotect -41%[10 µM].
COc1cccc(/C=N/NC(=O)CNC(=O)c2ccc3c(c2)OCCO3)c1O was read as HttQ103 aggreg 35µM*, HPGD block -12%, ALDH1A1 inh -6%, IMPase Li cell -1%, IMPase inh -13 and HTT cytoprotect 0%[10 µM].
O=C(Nc1ccccc1OC(F)F)c1cc2c(s1)CCC2 was read as HttQ103 aggreg 11%, HPGD block -17%, ALDH1A1 inh inconclusive, IMPase Li cell -3%, IMPase inh -3 and HTT cytoprotect 24%[1.9 µM].
`CC1=CC(=O)C2=C(C)CC[C@@H]3[C@@H](OC(=O)[C@H]3C)[C@H]12` gave HPGD block 1%, ALDH1A1 inh 0%[20.9 µM], IMPase Li cell -3%, IMPase inh -2[20.6 µM] and HTT cytoprotect 2%[40.3 µM].
For CCOc1cc(C2c3c(oc4ccc(F)cc4c3=O)C(=O)N2Cc2ccco2)ccc1O (configuration not stated) the results were IMPase inh 5.
`CCN(CC)S(=O)(=O)c1ccc(N2CCCC2)c(NS(=O)(=O)c2ccc([N+](=O)[O-])cc2)c1` gave HttQ103 aggreg inconclusive, ALDH1A1 inh 2µM*, IMPase inh -10 and HTT cytoprotect 13%[10 µM].
Nc1ccc2nc(SCC(=O)N3CCOCC3)sc2c1 was read as HttQ103 aggreg -21%[9.22 µM], ALDH1A1 inh 3%, IMPase Li cell 3% and HTT cytoprotect 4%[10 µM].
Screening COC(=O)c1ccc(NC(=O)CN2CCN(c3cccc(Cl)c3)CC2)cc1 returned HttQ103 aggreg 7%, HPGD block -8%, ALDH1A1 inh -7%, IMPase Li cell 39%[38.3 µM], IMPase inh -16 and HTT cytoprotect 5%.
O=C(CSc1ccc(-c2cccnc2)nn1)N1CCCCCC1 was read as HttQ103 aggreg -21%, ALDH1A1 inh -11%, IMPase Li cell 7% and HTT cytoprotect -38%.
COc1ccc(S(=O)(=O)N(CC(=O)NCc2ccc(C)cc2)c2ccc(Cl)cc2)cc1 was read as IMPase inh -6.
Screening C=CCN(c1ccc(C(=O)N2CCCC2)cc1)S(C)(=O)=O returned HttQ103 aggreg 11%, HPGD block 20µM*, ALDH1A1 inh -8%, IMPase Li cell 16%[38.3 µM], IMPase inh 1 and HTT cytoprotect 16%[10 µM].
